High-throughput results from PubChem BioAssay.
SENP8 block-1: blocks the human protease SENP8; Q96LD8; purified SENP8, Z-RLRGG-aminoluciferin cleavage, luminescence; inhibition, % at 10 µM; 330,000 compounds, 1.2% hits; AID 2540; in the data active = inhibition above about 50%
TRAIL sens C8: sensitizes caspase-8 expressing cells to TRAIL | NB7+C8 cells + TRAIL, ATPlite viability luminescence | inhibition (viability loss, TRAIL sensitization), % at 10 µM | 360,000 compounds, 1% hits | AID 624354;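 active = compounds causing at least 50% loss of cell viability in the single-dose screen, relative to plate controls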
SENP8 block-2: inhibitors of human SENP8 protease; Q96LD8; recombinant SENP8, Nedd8 substrate fluorescence; inhibition, % at 20 µM; 360,000 compounds, 0.64% hits; AID 602440; in the data active = inhibition mostly above about 40%, no sharp cut-off; inactive = mostly below about 27%
PPC-1+TRAIL kill: compounds killing PPC-1 cancer cells with TRAIL present (potentiator screen, no TRAIL-free arm); PPC-1 cells + TRAIL, ATPLite viability luminescence; cell killing (% activity), % at 4 µM or 5 µM; 220,000 compounds, 0.41% hits;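 active = cell killing above 50% in the first pass at 4 µM, then a duplicate retest at 5 µM averaging 50% or more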;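 also: plate controls were cells with TRAIL plus DMSO for no effect and medium-only wells lacking cells for full effect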
SENP7 block: blocks the human protease SENP7 | 330,000 compounds, 1.5% hits | Q9BQF6 | recombinant SENP7, Z-RLRGG-aminoluciferin luminescence, 40 min | AID 434973 | inhibition, % at 5 µM;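 active = inhibition above about 50% at the single test dose, limit read from the data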;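 also: plate controls were DMSO with enzyme for no effect and no enzyme buffer wells for full effect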
SENP6 block: blocks the human protease SENP6 | AID 2599 | 330,000 compounds, 1.8% hits | Recombinant SENP6 catalytic domain, aminoluciferin luminescence | inhibition, % at 10 µM | Q9GZR1;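 active = inhibition above about 50% at the single tested dose, limit read from the data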;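 also: plate controls were DMSO wells with enzyme for no effect and DMSO wells lacking enzyme for full effect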
Target sequence (Q9GZR1 628-1112 limits assumed): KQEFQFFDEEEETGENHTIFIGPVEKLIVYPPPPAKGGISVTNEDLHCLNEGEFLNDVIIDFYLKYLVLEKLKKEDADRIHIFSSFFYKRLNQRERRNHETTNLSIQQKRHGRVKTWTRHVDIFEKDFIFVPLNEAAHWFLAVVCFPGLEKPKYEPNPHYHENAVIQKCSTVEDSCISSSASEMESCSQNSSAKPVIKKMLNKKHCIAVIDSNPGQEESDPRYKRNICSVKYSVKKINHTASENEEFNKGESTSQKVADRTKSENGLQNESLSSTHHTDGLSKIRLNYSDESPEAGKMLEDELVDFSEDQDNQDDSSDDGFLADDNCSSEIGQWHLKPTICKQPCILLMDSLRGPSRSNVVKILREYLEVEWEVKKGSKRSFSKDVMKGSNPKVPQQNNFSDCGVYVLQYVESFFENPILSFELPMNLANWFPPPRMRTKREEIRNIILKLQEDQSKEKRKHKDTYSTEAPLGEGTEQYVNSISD
Starred values were filed as active, the others as inactive; ! = not active in a repeat. This is a sample that favours compounds with a hit; in the whole collection about 3% have one here.

What do the screens show for `CCOC(=O)c1ccc(N/C(=N\S(=O)(=O)c2ccc(F)cc2F)c2ccccc2)cc1`?
SENP8 block-1: 3; TRAIL sens C8: -3; SENP8 block-2: 10; PPC-1+TRAIL kill: 6; SENP7 block: 4; SENP6 block: 17

How did C[n+]1c(-c2ccccc2)cc2c(=Cc3ccc([N+](=O)[O-])cc3)c3ccccc3n21 do in these assays?
TRAIL sens C8: 23; SENP8 block-2: 18

How did CC(=O)Oc1ccc(/C=N\NC(=O)c2cc3c(ccc4ccccc43)o2)cc1 do in these assays?
SENP8 block-1: 10; TRAIL sens C8: 64*; SENP8 block-2: -300; SENP7 block: -4; SENP6 block: 8

How did CCOc1ccc2nc3cc(N=Nc4ccc(N)nc4N)ccc3c(N)c2c1 do in these assays?
TRAIL sens C8: 79*; SENP8 block-2: -422

What do the screens show for `CC(C)Nc1nc(NCc2ccccc2)c2sccc2n1`?
TRAIL sens C8: 18; SENP8 block-2: -27

Results for O=C(COC(=O)c1ccncc1)Nc1cccc(Cl)c1 ?
SENP8 block-1: 2; TRAIL sens C8: 5; SENP8 block-2: -82; PPC-1+TRAIL kill: 4; SENP7 block: 0; SENP6 block: 11

Results for COc1cc2c(cc1OC)C(c1ccccc1)N(C(=O)CCl)CC2 (centres undefined) ?
SENP8 block-1: -5; TRAIL sens C8: 86*; SENP8 block-2: 10; PPC-1+TRAIL kill: 11; SENP7 block: 3; SENP6 block: -19

Results for COc1ccc(-n2nc(C(=O)NCC(=O)N3CCN(c4ccccc4)CC3)c3ccccc3c2=O)c(OC)c1 ?
SENP8 block-1: -11; TRAIL sens C8: 62*; SENP8 block-2: -45; SENP7 block: -9; SENP6 block: -37

What do the screens show for `COc1ccc(Cc2c3cc(OC)c(OC)cc3cc[n+]2C)cc1OC`?
SENP8 block-1: 14; TRAIL sens C8: 11; SENP8 block-2: 60*; PPC-1+TRAIL kill: 13; SENP7 block: -6; SENP6 block: 20

How did CCOC(=O)C1CCCN(C2=C(NS(=O)(=O)c3ccc(Br)cc3)C(=O)c3ccccc3C2=O)C1 (centres undefined) do in these assays?
SENP8 block-1: 16; TRAIL sens C8: -2; SENP8 block-2: 58*; SENP7 block: 39; SENP6 block: 43

Results for CCc1ccc(-c2cc3c(=O)n(CC(=O)NCCCN4CCC(Cc5ccccc5)CC4)nc(C)n3n2)cc1 ?
SENP8 block-1: -22; TRAIL sens C8: 91*; SENP8 block-2: 19; SENP7 block: -1; SENP6 block: -13

What do the screens show for `N#Cc1ccc(C(=O)Nc2ccc([N+](=O)[O-])cc2)c(F)c1`?
SENP8 block-1: -5; TRAIL sens C8: 2; SENP8 block-2: 20; PPC-1+TRAIL kill: 14; SENP7 block: -6; SENP6 block: -11

Results for COc1ccc(C2CC(c3c(O)cc(C)oc3=O)=NCCS2)c(OC)c1 (centres undefined) ?
SENP8 block-1: -7; TRAIL sens C8: 78*; SENP8 block-2: -16; PPC-1+TRAIL kill: 20; SENP7 block: -6; SENP6 block: -15

What do the screens show for `[O-]/[N+](=C\C=C\c1ccccc1)c1ccccc1`?
SENP8 block-1: 57*; TRAIL sens C8: 25; SENP8 block-2: -2; PPC-1+TRAIL kill: 8; SENP7 block: -1; SENP6 block: 73*

What do the screens show for `CCOC(=O)CNC(=O)CSc1ccc(-c2nc3ccccc3[nH]2)cn1`?
SENP8 block-1: -15; TRAIL sens C8: -7; SENP8 block-2: -264; SENP7 block: -2; SENP6 block: -12

How did COc1cccc(NC(=O)N2CCCCCC2)c1 do in these assays?
SENP8 block-1: -7; TRAIL sens C8: 12; SENP8 block-2: 10; SENP7 block: -3; SENP6 block: 0

What do the screens show for `O=C(c1ccccc1)c1ccc(N2CCOCC2)cc1`?
TRAIL sens C8: 23; SENP8 block-2: -54

What do the screens show for `COC(=O)C1=CN(c2cccc(OCc3ccccc3)c2)C(N)=C(C#N)C1c1cccc(OC)c1OC` (centres undefined)?
TRAIL sens C8: -4; SENP8 block-2: -91

How did COCCn1c(N)c(N(Cc2ccccc2)C(=O)C2=COCCO2)c(=O)[nH]c1=O do in these assays?
SENP8 block-1: 1; TRAIL sens C8: -21; SENP8 block-2: -5; SENP7 block: 9; SENP6 block: 1

What do the screens show for `CNc1nnc(-c2ccc(N(C)C)cc2)s1`?
SENP8 block-1: 14; TRAIL sens C8: 73*; SENP8 block-2: -299; PPC-1+TRAIL kill: 60*; SENP7 block: -9; SENP6 block: 29

What do the screens show for `COc1cccc(/C=N/NC(=O)c2cc3c(OC)cccc3[nH]2)c1O`?
SENP8 block-1: -4; TRAIL sens C8: 53*; SENP8 block-2: -160; PPC-1+TRAIL kill: 46; SENP7 block: -10; SENP6 block: 7

How did CC(=O)c1ccc(NC(=O)c2ccc(N3CCCC3=O)cc2)cc1 do in these assays?
SENP8 block-1: 0; TRAIL sens C8: 8; SENP8 block-2: 2; SENP7 block: -8; SENP6 block: -21

Results for O=C(NCCOc1ccccc1)c1cccc2c1C(=O)c1ccc(Cl)cc1S2(=O)=O ?
SENP8 block-1: 13; TRAIL sens C8: 55*; SENP8 block-2: 13; SENP7 block: -1; SENP6 block: -10

What do the screens show for `CN(NC(=O)c1ccc(Cl)cc1)c1nc(-c2ccccc2)nnc1C(F)(F)F`?
SENP8 block-1: -1; TRAIL sens C8: 49*; SENP8 block-2: 7; PPC-1+TRAIL kill: -17; SENP7 block: -10; SENP6 block: -19

What do the screens show for `COc1ccc2[nH]c3c(c2c1)CCN1C(=O)N([C@@H](C)C(=O)NC2CCCCC2C)C(=O)[C@]31C` (some centres undefined)?
SENP8 block-1: -2; TRAIL sens C8: -6; SENP8 block-2: -6; SENP7 block: 7; SENP6 block: -2

How did CC1CCc2c(sc3ncn(CC(=O)N=Nc4c(O)[nH]c5ccccc45)c(=O)c23)C1 (centres undefined) do in these assays?
SENP8 block-1: -8; TRAIL sens C8: 28; SENP8 block-2: 44*; PPC-1+TRAIL kill: 0; SENP7 block: 11; SENP6 block: -12

What do the screens show for `Cc1nc(C)n(C(C)CNS(=O)(=O)c2ccc(C)c(C)c2)n1` (centres undefined)?
SENP8 block-1: 1; TRAIL sens C8: -25; SENP8 block-2: 4; SENP7 block: 5; SENP6 block: -49

What do the screens show for `COc1cc(OC)nc(Nc2nc(C(N)Cc3ccc(C(F)(F)F)cc3)cs2)n1` (centres undefined)?
TRAIL sens C8: 80*; SENP8 block-2: -28

How did CCN1CCN(Cc2ccc(NC(=O)c3cc(NC(=O)c4cnnc5ccccc45)cc(OC)c3)cc2C(F)(F)F)CC1 do in these assays?
SENP8 block-1: -13; TRAIL sens C8: 56*!; SENP8 block-2: 15; PPC-1+TRAIL kill: 26; SENP7 block: -9; SENP6 block: -7
